Test [1] in a line: Caspase-3/7 induction in CHO-K1 cells by small molecules, qHTS assay (AID 1346980). Also: nearly all actives have a fitted effect of over 15% in size. Summed up:
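Luminescent Caspase-Glo 3/7 read (30min, room temperature) quantified apoptosis induction. Cells were wild-type CHO-K1, treated with compound for 17hr at 37 C and 5% CO2.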

Test [2] in a line: Caspase-3/7 induction in HepG2 cells by small molecules, qHTS cell viability counter screen (AID 1346981). Also: nearly all actives have a fitted effect of over 30% in size. Also: potency is read from the fitted curve at half-maximal effect. As to activity change, negative = cytotoxicity: series mostly up to about 92 µM. In short, it runs like this: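 In this quantitative HTS counter screen, compounds delivered in DMSO were left on unmodified HepG2 cells for 16 hr at 37 C. Viability was then determined fluorometrically with CellTiter-Fluor, in parallel with caspase-3/7 induction in the same wells.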

Test [3] has as its target Nuclear receptor subfamily 1 group I member 2 (Homo sapiens) (UniProt O75469). The test can be described thus: Human pregnane X receptor (PXR) small molecule agonists, qHTS assay (AID 1346982). Also: nearly all actives have a fitted effect of over 35% in size. Also: potency is read from the fitted curve at half-maximal effect. In short, it runs like this: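 Reporter HepG2 cells expressing PXR-Luc are cultured in charcoal-stripped FBS (5%), treated with compounds for 24 hr at 37 C, and assayed by ONE-Glo luminescence after 30 min at room temperature.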
On the technique in general: Quantitative high-throughput screening tests each substance at several concentrations.

The target of test [4] is Cytochrome P450 2D6 (Homo sapiens) (UniProt P10635). The test can be described thus: Cytochrome P450 Family 2 Subfamily D Member 6 (CYP2D6) small molecule antagonists: luciferase reporter qHTS assay (AID 1671196). Also: nearly all actives have a fitted effect of over 50% in size. Also: potency is read from the fitted curve at half-maximal effect. As to activity change, negative = inhibition: series mostly up to about 120 µM. Summed up:
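Test chemicals meet CYP2D6 plus proluciferin substrate (10 min, RT); NADPH regenerating solution then drives turnover for 1 h. Detection reagent halts the reaction; luminescence measured after 20 min.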
(In general: Reporter assays use an easily measured gene product as a stand-in for the process of interest.)

Test [5] deals with Cytochrome P450 2C19 (Homo sapiens) (UniProt P33261). Put plainly: Cytochrome P450 Family 2 Subfamily C Member 19 (CYP2C19) small molecule antagonists: luciferase reporter qHTS assay (AID 1671197). Also: nearly all actives have a fitted effect of over 65% in size. Also: potency is read from the fitted curve at half-maximal effect. As to activity change, negative = inhibition: series mostly up to about 120 µM. In short, it runs like this: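 Inhibition of CYP2C19 was scored from loss of luminescence in a P450-Glo proluciferin substrate assay, NADPH-started and run 1 h at 37C, with ketoconazole as positive control.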

Test [6] concerns the target Cytochrome P450 2C9 (Homo sapiens) (UniProt P11712). Put plainly: Cytochrome P450 Family 2 Subfamily C Member 9 (CYP2C9) small molecule antagonists: luciferase reporter qHTS assay (AID 1671198). Also: nearly all actives have a fitted effect of over 50% in size. Also: potency is read from the fitted curve at half-maximal effect. As to activity change, negative = inhibition: series mostly up to about 120 µM. In short, it runs like this:
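Enzyme-substrate mix preincubated with compound 10 min at room temperature; reaction started with NADPH regeneration solution, 1 h 37C. Luminescent luciferin product read after 20 min detection reagent.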

For test [7], the target named is Cytochrome P450 1A2 (Homo sapiens) (UniProt P05177). The test can be described thus: Cytochrome P450 Family 1 Subfamily A Member 2 (CYP1A2) small molecule antagonists: luciferase reporter qHTS assay (AID 1671199). Also: nearly all actives have a fitted effect of over 50% in size. Also: potency is read from the fitted curve at half-maximal effect. As to activity change, negative = inhibition: series mostly up to about 120 µM. Summed up:
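Steps: enzyme-substrate mix dispensed; test compounds and furafylline control pinned in; 10 min room temperature; NADPH regeneration solution added, 1 h; reaction stopped with luciferin detection reagent; luminescence read after 20 min.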

Test [8] has as its target Voltage-gated inwardly rectifying potassium channel KCNH2 (Homo sapiens) (UniProt Q12809). Put plainly: Human Ether-a-go-go-Related Gene (hERG) channel small molecule antagonists: fluorescence cell-based qHTS assay (AID 1671200). Also: nearly all actives have a fitted effect of over 50% in size. Also: potency is read from the fitted curve at half-maximal effect.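 As to activity change, negative = inhibition: hERG-expressing U2OS cells given a thallium stimulus after FluxOR II dye loading; series mostly up to about 77 µM.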 Summed up: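 Thallium served as the potassium surrogate; its influx into dye-loaded U2OS cells carrying the channel was measured by fluorescence over 2 min.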
In general terms: The hERG channel carries a current that helps repolarise heart muscle cells.

Test [9] concerns the target Cytochrome P450 3A4 (Homo sapiens) (UniProt P08684). The test can be described thus: Cytochrome P450 Family 3 Subfamily A Member 4 (CYP3A4) small molecule antagonists: luciferase reporter qHTS assay (AID 1671201). In short, it runs like this:
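Relative luminescence units after 20 min with luciferin detection reagent served as read-out. Beforehand, CYP3A4 turned over a proluciferin substrate for 1 h at room temperature with NADPH regeneration, following 10 min compound preincubation.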

For test [10], the target named is Nuclear receptor subfamily 1 group I member 2 (Rattus norvegicus) (UniProt Q9R1A7). Put plainly: Rat pregnane X receptor (rPXR) activation by small molecules, qHTS assay (AID 1346983). Also: nearly all actives have a fitted effect of over 20% in size. The settings on record: rPXR luciferase reporter cells, One-Glo luminescence, 24 h; max activation: active compounds read high. Summed up: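 Luminescent readout (One-Glo luciferase, 30 min room temperature) followed 24 hr compound treatment at 37 C of rPXR cells plated 2,000 per well and preincubated 5hr; qHTS format with compounds delivered in DMSO.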

In test [11] the target is Nuclear receptor subfamily 1 group I member 2 (Homo sapiens) (UniProt O75469). Put plainly: CYP3A4 induction through human pregnane X receptor (PXR) by small molecules, qHTS assay (AID 1346984). Also: nearly all actives have a fitted effect of over 40% in size. Summed up:
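Induction measured in HepG2-based DPX-2 cells co-expressing human PXR and a CYP3A4 promoter-driven luciferase. After a 24-hour compound exposure, cells received CYP3A4 luciferin substrate at 3uM final for 3 hours, and light output was then recorded.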

Test [12] shares this target. The test can be described thus: Human pregnane X receptor (PXR) activation by small molecules, qHTS assay (AID 1346985). Also: nearly all actives have a fitted effect of over 40% in size. Summed up: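 DPX-2 cells (HepG2 co-transfected with a PXR response element and a CYP3A4-promoter luciferase construct) were seeded at 2,000 per well, rested 5 hr at 37C, then exposed to DMSO-dissolved compounds for 24 hr. Activation was read as luciferase luminescence.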

The values that follow come from PubChem BioAssay (Tox21).

Values without a mark were called inactive. Results filed as inconclusive are left out. The source made the active and inactive calls. Calls follow the shape of the dose curve; as a rule, active = well fitted curve in the direction sought with a large enough effect in the repeat runs; inconclusive = weak or mixed curves; inactive = no such curve, though single readings can be large; an effect the other way counts as inactive or inconclusive.
% is scaled to controls: 0 for no effect and ±100 for the full control effect.

Sequence of Voltage-gated inwardly rectifying potassium channel KCNH2 (Homo sapiens) (Q12809 whole entry, looked up): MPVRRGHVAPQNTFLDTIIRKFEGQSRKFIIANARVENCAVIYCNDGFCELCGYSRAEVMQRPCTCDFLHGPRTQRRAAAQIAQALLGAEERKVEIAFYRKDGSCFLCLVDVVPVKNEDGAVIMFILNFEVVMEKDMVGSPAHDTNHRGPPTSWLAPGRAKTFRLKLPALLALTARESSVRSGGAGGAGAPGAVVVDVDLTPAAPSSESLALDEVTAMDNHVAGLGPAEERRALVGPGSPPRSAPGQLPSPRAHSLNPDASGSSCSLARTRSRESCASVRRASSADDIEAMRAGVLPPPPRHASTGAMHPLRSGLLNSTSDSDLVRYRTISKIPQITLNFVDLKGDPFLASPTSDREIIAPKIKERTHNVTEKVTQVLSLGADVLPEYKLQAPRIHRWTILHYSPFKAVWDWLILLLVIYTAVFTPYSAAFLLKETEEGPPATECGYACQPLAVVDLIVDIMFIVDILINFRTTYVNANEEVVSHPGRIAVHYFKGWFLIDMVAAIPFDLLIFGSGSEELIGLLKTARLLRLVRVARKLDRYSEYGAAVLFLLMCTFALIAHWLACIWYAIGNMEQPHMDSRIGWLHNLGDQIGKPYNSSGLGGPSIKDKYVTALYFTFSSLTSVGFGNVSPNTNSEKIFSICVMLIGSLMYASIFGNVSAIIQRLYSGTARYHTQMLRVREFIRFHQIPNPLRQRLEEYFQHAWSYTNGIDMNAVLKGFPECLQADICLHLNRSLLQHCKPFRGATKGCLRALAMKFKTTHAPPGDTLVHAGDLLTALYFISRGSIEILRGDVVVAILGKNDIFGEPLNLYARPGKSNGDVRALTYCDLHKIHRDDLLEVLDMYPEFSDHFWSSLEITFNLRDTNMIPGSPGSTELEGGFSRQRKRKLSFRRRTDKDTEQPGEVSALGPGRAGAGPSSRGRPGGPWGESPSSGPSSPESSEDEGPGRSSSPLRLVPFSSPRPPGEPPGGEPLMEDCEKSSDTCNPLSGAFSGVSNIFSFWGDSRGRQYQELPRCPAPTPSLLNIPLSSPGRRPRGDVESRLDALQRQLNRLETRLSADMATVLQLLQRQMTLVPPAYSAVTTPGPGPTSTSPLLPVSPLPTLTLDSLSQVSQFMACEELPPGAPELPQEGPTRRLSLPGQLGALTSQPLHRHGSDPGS
Sequence of Cytochrome P450 2C9 (Homo sapiens) (P11712 whole entry, looked up): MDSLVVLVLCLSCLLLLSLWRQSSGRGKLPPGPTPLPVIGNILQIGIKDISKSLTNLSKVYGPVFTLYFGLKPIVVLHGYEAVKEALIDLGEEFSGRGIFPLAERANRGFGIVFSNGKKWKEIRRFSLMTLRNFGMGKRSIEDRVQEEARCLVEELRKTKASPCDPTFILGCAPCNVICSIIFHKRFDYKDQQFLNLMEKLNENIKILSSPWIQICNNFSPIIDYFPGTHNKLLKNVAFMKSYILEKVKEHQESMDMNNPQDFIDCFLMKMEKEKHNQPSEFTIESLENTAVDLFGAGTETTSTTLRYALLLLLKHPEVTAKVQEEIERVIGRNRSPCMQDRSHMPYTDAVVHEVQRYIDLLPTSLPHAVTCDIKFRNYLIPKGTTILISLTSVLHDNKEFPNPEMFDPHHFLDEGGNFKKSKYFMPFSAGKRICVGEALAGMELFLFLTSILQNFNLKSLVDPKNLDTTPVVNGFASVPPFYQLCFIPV
Sequence of Nuclear receptor subfamily 1 group I member 2 (Homo sapiens) (O75469 whole entry, looked up): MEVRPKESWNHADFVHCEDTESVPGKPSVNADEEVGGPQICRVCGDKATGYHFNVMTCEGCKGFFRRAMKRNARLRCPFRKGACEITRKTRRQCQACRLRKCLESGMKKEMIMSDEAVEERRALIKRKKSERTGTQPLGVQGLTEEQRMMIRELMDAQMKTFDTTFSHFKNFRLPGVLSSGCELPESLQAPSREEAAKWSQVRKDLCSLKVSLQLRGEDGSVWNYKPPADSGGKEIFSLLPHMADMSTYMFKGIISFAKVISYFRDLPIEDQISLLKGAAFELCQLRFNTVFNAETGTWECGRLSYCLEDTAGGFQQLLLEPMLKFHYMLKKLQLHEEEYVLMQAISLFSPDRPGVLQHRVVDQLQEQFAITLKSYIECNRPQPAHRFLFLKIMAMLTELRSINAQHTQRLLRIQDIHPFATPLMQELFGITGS
Sequence of Cytochrome P450 2C19 (Homo sapiens) (P33261 whole entry, looked up): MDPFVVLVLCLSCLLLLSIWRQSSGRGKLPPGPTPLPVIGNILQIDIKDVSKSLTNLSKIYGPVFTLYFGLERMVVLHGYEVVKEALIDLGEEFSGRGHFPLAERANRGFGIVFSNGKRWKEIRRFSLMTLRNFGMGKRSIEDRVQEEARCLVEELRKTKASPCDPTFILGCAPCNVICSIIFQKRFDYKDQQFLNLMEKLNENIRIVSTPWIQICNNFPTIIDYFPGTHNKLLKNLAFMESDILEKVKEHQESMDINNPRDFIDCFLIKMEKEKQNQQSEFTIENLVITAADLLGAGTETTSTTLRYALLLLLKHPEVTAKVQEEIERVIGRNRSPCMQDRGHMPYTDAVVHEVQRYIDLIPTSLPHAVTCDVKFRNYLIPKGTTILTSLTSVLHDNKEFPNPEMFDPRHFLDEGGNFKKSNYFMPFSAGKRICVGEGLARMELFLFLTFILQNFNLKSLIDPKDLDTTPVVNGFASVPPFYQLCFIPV
Sequence of Cytochrome P450 1A2 (Homo sapiens) (P05177 whole entry, looked up): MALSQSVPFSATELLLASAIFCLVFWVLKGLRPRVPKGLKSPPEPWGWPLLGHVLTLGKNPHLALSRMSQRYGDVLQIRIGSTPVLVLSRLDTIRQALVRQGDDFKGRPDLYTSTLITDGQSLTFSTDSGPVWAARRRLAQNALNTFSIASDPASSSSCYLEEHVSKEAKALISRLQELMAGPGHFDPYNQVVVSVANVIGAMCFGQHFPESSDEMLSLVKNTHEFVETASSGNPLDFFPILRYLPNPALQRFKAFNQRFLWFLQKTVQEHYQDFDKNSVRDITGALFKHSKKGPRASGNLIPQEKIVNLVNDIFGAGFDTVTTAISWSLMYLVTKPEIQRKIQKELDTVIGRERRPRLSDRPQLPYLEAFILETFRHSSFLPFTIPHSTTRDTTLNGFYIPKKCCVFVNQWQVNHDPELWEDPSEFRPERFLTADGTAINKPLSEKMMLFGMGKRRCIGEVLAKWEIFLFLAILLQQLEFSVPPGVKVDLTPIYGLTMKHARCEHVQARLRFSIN
Sequence of Cytochrome P450 2D6 (Homo sapiens) (P10635 whole entry, looked up): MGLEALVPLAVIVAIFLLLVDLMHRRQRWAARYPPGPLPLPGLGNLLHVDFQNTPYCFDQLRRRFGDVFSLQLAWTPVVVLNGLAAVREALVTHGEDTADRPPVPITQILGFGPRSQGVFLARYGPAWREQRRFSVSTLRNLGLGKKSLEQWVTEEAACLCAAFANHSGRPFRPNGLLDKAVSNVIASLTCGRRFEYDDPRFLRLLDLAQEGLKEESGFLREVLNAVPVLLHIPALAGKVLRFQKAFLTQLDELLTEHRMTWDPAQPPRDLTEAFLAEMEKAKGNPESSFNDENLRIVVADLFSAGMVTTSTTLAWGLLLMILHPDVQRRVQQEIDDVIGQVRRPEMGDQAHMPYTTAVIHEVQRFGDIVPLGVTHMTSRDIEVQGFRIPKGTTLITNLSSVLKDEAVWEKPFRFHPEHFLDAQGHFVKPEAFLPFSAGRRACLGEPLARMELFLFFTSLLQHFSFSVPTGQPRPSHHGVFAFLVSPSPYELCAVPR
Sequence of Cytochrome P450 3A4 (Homo sapiens) (P08684 whole entry, looked up): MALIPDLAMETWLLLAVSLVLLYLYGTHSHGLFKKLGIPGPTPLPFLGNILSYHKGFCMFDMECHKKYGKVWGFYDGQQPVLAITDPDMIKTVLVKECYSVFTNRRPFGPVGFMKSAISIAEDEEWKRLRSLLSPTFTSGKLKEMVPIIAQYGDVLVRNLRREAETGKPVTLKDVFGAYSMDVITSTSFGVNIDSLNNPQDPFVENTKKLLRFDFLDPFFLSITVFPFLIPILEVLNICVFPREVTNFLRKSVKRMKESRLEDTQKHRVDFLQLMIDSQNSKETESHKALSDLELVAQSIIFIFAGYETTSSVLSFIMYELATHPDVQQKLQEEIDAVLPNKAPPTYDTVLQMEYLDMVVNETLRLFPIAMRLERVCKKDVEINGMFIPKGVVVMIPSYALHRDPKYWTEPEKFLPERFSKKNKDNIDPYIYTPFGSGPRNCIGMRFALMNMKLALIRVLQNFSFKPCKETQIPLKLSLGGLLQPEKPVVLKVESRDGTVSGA
Sequence of Nuclear receptor subfamily 1 group I member 2 (Rattus norvegicus) (Q9R1A7 whole entry, looked up): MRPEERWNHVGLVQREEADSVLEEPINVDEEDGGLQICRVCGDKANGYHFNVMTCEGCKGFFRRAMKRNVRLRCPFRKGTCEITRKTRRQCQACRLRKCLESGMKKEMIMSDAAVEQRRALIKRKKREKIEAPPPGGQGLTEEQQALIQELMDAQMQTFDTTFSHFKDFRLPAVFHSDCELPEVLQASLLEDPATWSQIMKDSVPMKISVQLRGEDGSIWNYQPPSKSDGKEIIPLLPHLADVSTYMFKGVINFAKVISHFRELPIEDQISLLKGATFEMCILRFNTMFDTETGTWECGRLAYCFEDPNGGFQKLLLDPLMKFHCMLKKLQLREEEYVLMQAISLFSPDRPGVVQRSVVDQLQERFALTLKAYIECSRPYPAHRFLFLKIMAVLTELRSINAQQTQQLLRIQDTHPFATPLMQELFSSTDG

In the case of `C=CC(C)(C)O`, the Potency result in test [1], in test [2], in [3], in test [4], in [5] and in test [6] was “inactive” throughout. Moreover, the Potency result in test [7], in test [8] and in test [9] was “inactive” throughout.
As for `Cn1c(=O)[nH]c2ncn(C)c2c1=O`, the Potency entry in [1], in [2], in [3], in test [4], in test [5] and in test [6] was “inactive” in each case. Besides, the Potency result in [7], in [8] and in [9] was “inactive” in each case.
For the molecule `CS(=O)(=O)c1ccc([C@@H](CC2CCCC2)C(=O)Nc2cnccn2)cc1Cl`, in test [1], the Potency entry was “inactive”. The Potency in [2] was 61.1 µM (active).
On to `CCCCCN=C(N)N/N=C/c1c[nH]c2ccc(OC)cc12`, for which the Potency result in [1], in test [3], in [11], in [4], in test [5] and in test [9] was “inactive” each time. In addition, the Potency in test [2] is 26.6 µM (active); in test [6] it was 38.9 µM (active); in test [7], 4.9 µM (active); in test [8], 10.7 µM (active). Moreover, in [10], the max activation was -0.704%.
Turning to `CCCCCCCCSCc1cc(C)c(O)c(CSCCCCCCCC)c1`, the Potency result in test [1], in test [2], in test [3], in [8] and in test [9] was “inactive” each time. The Potency in [4] was 5.03 µM (active); in [5], 7.1 µM (active); in [6] it was 8.94 µM (active); in test [7], 25.2 µM (active).
In the case of `SC1CCCCC1`, the Potency entry in [1], in test [2], in test [3], in test [4], in [5] and in [6] was “inactive” throughout. In addition, the Potency entry in test [7], in [8] and in [9] was “inactive” each time.
With `Clc1ccc2c(Cl)ccnc2c1`, the Potency result in [1], in [2], in test [3], in [4], in [5] and in test [6] was “inactive” throughout. Besides, the Potency result in [8] and in test [9] was “inactive” each time.
For `Clc1cccc(Cl)n1`, the Potency result in test [1], in test [2], in test [3], in [4], in [5] and in [6] was “inactive” in each case. The Potency entry in [7], in test [8] and in [9] was “inactive” throughout.
Regarding `C=COCCCC`, the Potency result in test [1], in test [2], in test [3], in test [4], in test [5] and in test [6] was “inactive” each time. In addition, the Potency entry in test [7] and in test [9] was “inactive” throughout.
Take `CC/C=C(\C)C=O`: the Potency result in test [1], in [2], in test [3], in test [4], in [5] and in test [6] was “inactive” each time. Also, the Potency result in test [8] and in test [9] was “inactive” in each case.
For `CC(=O)Nc1ccc(N=Nc2cc(C)ccc2O)cc1`, the Potency entry in test [1] and in test [8] was “inactive” in each case. Further, the Potency in [2] is 61.1 µM (active); in [3], 9.69 µM (active); in [4] it was 63.3 µM (active); in test [5] it was 56.4 µM (active); in test [6], 35.6 µM (active); in test [7], 31.7 µM (active).
For the molecule `[Cl][Dy]([Cl])[Cl]`, the Potency result in test [1], in test [2], in test [3], in test [4], in test [5] and in test [6] was “inactive” throughout. For the same molecule, the Potency entry in test [7] and in test [8] was “inactive” each time.
Turning to `[Cl][Eu]([Cl])[Cl]`, the Potency entry in test [1], in [2], in [3], in test [4], in test [5] and in test [6] was “inactive” each time. The Potency result in test [7], in [8] and in test [9] was “inactive” throughout.
Consider `Cc1c[nH]c(=O)[nH]c1=O`, for which the Potency result in [1], in test [2], in test [3], in [4], in test [5] and in test [6] was “inactive” throughout. The Potency result in test [8] and in test [9] was “inactive” in each case.
Take `C=CC(=O)OCCOC1C2CCC1C1CC=CC12` (configuration not stated): in test [1], the caspase-3/7 activation is 0.29% [at 19 µM]. In addition, the activity change, negative = cytotoxicity in [2] was 6.81% [at 19 µM]. Besides, the activation in [3] was 5.97% [at 19 µM]. In addition, the activity change, negative = inhibition is -35.4% [at 23.6 µM] in test [4], -18.2% [at 23.6 µM] in test [6], 2.03% [at 15.8 µM] in test [8] and -3.35% [at 23.6 µM] in test [9]. Further, in [5], the Potency was 19 µM (active).
Regarding `CN(C/C=C/c1ccccc1)Cc1cccc2ccccc12`, the Potency entry in test [1], in test [2], in [3], in [11], in test [12] and in test [9] was “inactive” each time. The max activation in test [10] was -2.12%. Further, the Potency in test [4] is 0.977 µM (active); in test [5] it was 3.89 µM (active).
Regarding `COc1cc(C(C)C)ccc1C`, the caspase-3/7 activation in [1] is -1.8% [at 19 µM]. In addition, in [2], the activity change, negative = cytotoxicity is -0.801% [at 19 µM]. Besides, in [3], the activation was -14.1% [at 19 µM]. Moreover, the activity change, negative = inhibition in test [4] is -6.69% [at 23.6 µM]; in [5], -21% [at 23.6 µM]; in test [6] it was -6.13% [at 23.6 µM]; in [7], -17.4% [at 23.6 µM]; in [8], -1.11% [at 15.8 µM]; in test [9], -0.0855% [at 23.6 µM].
As for `CCOC(=O)OC(=O)OCC`, the Potency result in test [1], in test [2], in test [3], in test [4], in test [5] and in test [6] was “inactive” throughout. In addition, the Potency result in [7], in [8] and in test [9] was “inactive” throughout.
Regarding `Nc1ccc(N)c([N+](=O)[O-])c1`, the Potency entry in test [1] was “inactive”. Besides, in test [2], the Potency was 54.5 µM (active).
Turning to `C=CC(=O)O[C@H]1C[C@@H]2CC[C@@]1(C)C2(C)C`, the Potency entry in test [1], in test [2], in test [3], in [4], in [5] and in test [6] was “inactive” each time. Moreover, the Potency result in [7] and in [9] was “inactive” throughout.
On to `O=C1Cc2ccccc2C1`, for which, in test [1], the Potency entry was “inactive”.
On to `COC(=O)c1ccc([N+](=O)[O-])cc1`, for which the Potency result in [1], in test [2], in [3], in test [4], in test [5] and in [6] was “inactive” in each case. Moreover, the Potency result in [9] was “inactive”. The Potency in test [7] is 17.8 µM (active).
Consider `O=C(Nc1ccc([N+](=O)[O-])cc1)Nc1ccc([N+](=O)[O-])cc1` (tested in a mixture with another compound), for which the Potency result in test [1], in test [2], in [3], in [4], in [5] and in test [6] was “inactive” each time. Besides, the Potency result in test [7] and in test [9] was “inactive” throughout.
